# PubChem BioAssay (Tox21)
# Several values for one entry are separate records, joined by “and”; a condition that tells them apart may be missing. Identical values can stand only once. Records with an inconclusive call do not appear. Unmarked numbers belong to inactive results. Activity calls are given as the source filed them. The call rests on the fitted dose curve; in most records, active means well fitted activation curve with a large enough effect in the repeat runs; inconclusive means weak or mixed curves; inactive means flat fitted curve, though single readings scatter.
# Assay: A CellTox Green Cytotoxicity Assay to monitor cytotoxicity in HEK293 cells - 32 hour (AID 1224881); further: nearly all actives have a fitted effect of over 40% in size
# Conditions: CellTox Green fluorescence; series mostly up to 35.3 µM; cytotoxicity increase: at the top concentration
# Text: National Center for Advancing Translational Sciences [NCATS]
# NIH Chemical Genomics Center [NCGC]
# U.S. Environmental Protection Agency [EPA]
# National Institutes of Environmental Health Sciences [NIEHS]
# National Toxicology Program [NTP]
# Cell-based models are critical for drug discovery. Determining the natural cytotoxic effects resulting from test compounds is an essential research activity. A CellTox Green Cytotoxicity Assay to monitor cytotoxicity in real time of continues cell culture during 40 hours of the compound treatment was used to screen Tox21 10K library compounds in Hek293 cells. CellTox Green Cytotoxicity Assay is a nonlytic, homogeneous, biofluorescent method to measure cytotoxicity in cell culture after experimental manipulation. The assay system uses a proprietary asymmetric cyanine dye that is excluded from viable cells but preferentially stains the dead cell's DNA. […] Viable cells produce no appreciable increases in fluorescence. Therefore, the fluorescence signal produced by the binding interaction with dead cell DNA is proportional to cytotoxicity.
# The mixture of Hek293 cell suspension and reagents were dispensed at 600cells/6 ul/well in 1536-well tissue culture treated black solid bottom plates using a Multidrop dispenser. After the assay plates were incubated at a 37 C/5% CO2 incubator for 5 hours, 23 nL of compounds dissolved in DMSO, positive and negative controls was transferred to the assay plate by a pintool work station. The plates were incubated at 37 C for 40 hours. The fluorescence intensity were measured at 0h, 8h, 16h, 24h, 32h and 40h time points using ViewLux plate reader during compound treatment.
# On the % scale 0 is the no-effect control and ±100 the full control effect; potency means the concentration at half of the fitted maximal effect.
SMILES,cytotoxicity increase,Potency
CCCN1CCCC[C@H]1C(=O)Nc1c(C)cccc1C,-3.88%,–
CCOC(=O)c1ccc(C)cc1,-7.05% [at 76.8 µM],–
CCOC(=O)c1c(C)n(C)c2ccc(O)cc12,2.92%,–
COc1c(N2C[C@@H]3CCCN[C@@H]3C2)c(F)cc2c(=O)c(C(=O)O)cn(C3CC3)c12,-6.74%,–
CC(=O)CC(C)(C)C1CCCCC1,-3.31% [at 76.8 µM],–
CCc1cccc2c(CCO)c[nH]c12,5.23%,–
CC(NC(CCc1ccccc1)C(=O)O)C(=O)N1C(=O)N(C)CC1C(=O)O (stereo not given),-6.84%,–
Cc1ccc(C#N)cc1,-1.81% [at 76.8 µM],–
CCOC(=O)Nc1ccc(NCc2ccc(F)cc2)nc1N,-14.7%,–
CCc1ccc(O)c(OC)c1,-20.5% [at 76.8 µM],–
CO/N=C(/C(=O)N[C@@H]1C(=O)N2C(C(=O)OCOC(=O)C(C)(C)C)=C(C)CS[C@H]12)c1csc(N)n1,-1.49%,–
OCCOc1ccc(OCCO)cc1,-0.056% [at 76.8 µM],–
O=C(CCCN1CCN(c2ccccn2)CC1)c1ccc(F)cc1,-15.9%,–
C[N+](C)(C)CCCCCC[N+](C)(C)C,–,inactive
CC1(C)C(O)C(C)(C)C1O (stereo not given),-0.196% [at 76.8 µM],–
CN1C(=O)N(C)C(O)C1O (stereo not given),1.48% [at 76.8 µM],–
C=C(C)C(=O)OCCCCCCCC(C)C,4% [at 76.8 µM],–
CC(C)CCCC(C)N (stereo not given),-9.15%,–
CC/C=C\CC/C=C/C(OCC)OCC,-2.57% [at 76.8 µM],–
CCC(C)S (stereo not given),1.61% [at 2.72 µM],–

SMILES,cytotoxicity increase,Potency
COc1ccc2c(c1)c(CC(=O)OCC(=O)O)c(C)n2C(=O)c1ccc(Cl)cc1,-6.84%,–
CC1=CC(C)C(C=O)CC1 (stereo not given),-0.945% [at 76.8 µM],–
OC(CCN1CCCCC1)(c1ccccc1)C1CC2C=CC1C2 (stereo not given),22.1%,–
O=S(O)CO,6.2% [at 76.8 µM],–
Cc1nc2c([nH]1)c(=O)n(C)c(=O)n2Cc1ccco1,16.5%,–
O=c1cc(CO)occ1O,13.2%,–
CN(C)CCCN1c2ccccc2CCc2ccc(Cl)cc21,–,49 µM (active) and 26.8 µM (active)
CCCC(=O)O[C@]1(C(=O)CO)CC[C@H]2[C@@H]3CCC4=CC(=O)CC[C@]4(C)[C@H]3[C@@H](O)C[C@@]21C,0.101%,–
c1ccc([C@H]2CN3CCSC3=N2)cc1,-12.2%,–
CCOc1ccc(C(=O)OCCN(CC)CC)cc1,-2.3%,–
Nc1c[n+](N2CCOCC2)no1,1.72%,–
Oc1ccc(C2CNCCc3c2cc(O)c(O)c3Cl)cc1 (stereo not given),1.09%,–
CN1CC(=O)NC1=N,3.26%,–
Cc1sccc1Br,-8.73%,–
COC(=O)CC(C)=O,17% [at 76.8 µM],–
COc1cc(C(=O)N2CCCCCCC2)cc(OC)c1OC,-6.65%,–
c1ccc(CC2=NCCN2)cc1,-18%,–
C=COCC1CCC(CO)CC1 (stereo not given),-1.12% [at 76.8 µM],–
CCS(=O)(=O)c1ccc(OC)c(C(=O)OC)c1,-4.6%,–
CC(C)(c1ccc(O)cc1)c1ccc(O)cc1,–,inactive
